Out of some 69,000 compounds screened, about 8,600 (12%) showed an effect of 50% or more. The full list was thinned out, with strong results kept by preference.
Each compound was assayed on Plasmodium berghei (assay: Screen against P. berghei liver stage (PbLuc), transformed with Luciferase, at 10uM). Details: tested at 10 uM.
Assay type: functional, HepG2

In order of falling INHIBITION:
1. Cc1ccc([C@]2(O)CC[C@H]3CN(Cc4ccc(Cl)cc4Cl)C[C@H]32)nc1  93.1%
2. CS(=O)(=O)c1cccc(OCC(=O)N2CCCC2c2ccccc2Cl)c1 (stereo not drawn)  85.2%
3. COc1cc(N2CC[C@@H]3[C@@H](CC2)OCCN3CC2CC2)ncn1  81%
4. CC(C)Cn1ncc(C(=O)NS(=O)(=O)c2ccccc2)c1C1CC1  79.7%
5. Cn1cnnc1CN1CCC2(CCC(=O)N(Cc3ccccc3)C2)CC1  76.2%
6. O=C(Nc1cnn(COc2ccc(F)cc2Cl)c1)C1CC1  71.3%
7. COc1cc(N2CCN(CC3CC3)c3nc(C)ccc3C2)ncn1  69.3%
8. Cc1n[nH]c(CN2CCN(c3ncnc4scc(C)c34)CC2)c1Cl  68.2%
9. CO[C@H]1CN(C(=O)c2ccc3oc(C)cc3c2)C[C@@]12CCCO2  63.4%
10. Cc1ccc([C@]2(O)CC[C@H]3CN(Cc4cccc(Cl)c4Cl)C[C@H]32)nc1  62%
11. CS(=O)(=O)c1cccc(OCC(=O)N2CCCC2c2ccc[nH]2)c1 (stereo not drawn)  61.6%
12. O[C@@]1(c2ccccn2)CC[C@H]2CN(Cc3cccc(Cl)c3Cl)C[C@H]21  61.4%
13. CCCS(=O)(=O)N1CCOC2(COCCN(C(C)=O)C2)C1 (stereo not drawn)  60%
14. CC(C)Cn1ncc(C(=O)NS(=O)(=O)C2CCCC2)c1C1CC1  58.8%
15. CC(C(=O)Nc1ncccn1)N1CCC(n2ccnc2)CC1 (stereo not drawn)  54.4%
16. COCCN1CCN(c2cccc(C)n2)Cc2ccc(C)nc21  53.9%
17. Cc1cc2nc(C(C)C)cc(NC(C)c3nncn3C3CCCC3)n2n1 (stereo not drawn)  51.2%
18. COCCN1CCN(c2ccc(C)nn2)Cc2ccc(C)nc21  51.2%
19. CN(C)CCn1ccnc1C1CCN(c2cc(N)nc(N)n2)CC1  50.5%
20. COCCC(=O)Nc1cnn(COc2ccc(F)cc2Cl)c1  50.4%
21. CC(C(=O)Nc1ccc2ccccc2c1)N1CCC(n2ccnc2)CC1 (stereo not drawn)  48.8%
22. Cc1cc2nc(C(C)C)cc(NC(C)c3nncn3C)n2n1 (stereo not drawn)  47.6%
23. CO[C@H]1CCN(C(=O)c2ccc3oc(C)cc3c2)C[C@@]12CCCO2  45.6%
24. CC(C)Cc1nc(OCC#N)c(C#N)c2c1CCC2  44.9%
25. CCN1CCC2(CC1)CC(NCc1ccncc1)c1ccccc1O2 (stereo not drawn)  43.9%
26. CC(C(=O)NCCc1cccs1)N1CCC(n2ccnc2)CC1 (stereo not drawn)  42.1%
27. CCCn1nc2c(cc1=O)CN(CC(=O)Nc1ccncc1)CC2  40.3%
28. Cc1cnn(CC(=O)N2CCC(Nc3ccc(C)nn3)CC2)c1  39.95%
29. Cn1cc(CN2CCC(c3cc(CCO)[nH]n3)C2)cn1 (stereo not drawn)  39.8%
30. COc1cc(N2CC[C@@H]3OCCN(C)[C@H]3CC2)ncn1  39.4%
31. Nc1nc(C2CCN(C(=O)c3cnccn3)CC2)cs1  38.2%
32. Cc1cc(NC(C)c2nncn2C2CCCC2)n2nc(C)cc2n1 (stereo not drawn)  35.8%
33. Cc1ccc(N2C[C@@H]3OCCN(CC4CC4)[C@@H]3C2)nn1  35.5%
34. COCCN1CCN(Cc2c(C)noc2C)Cc2ccc(C)nc21  33%
35. CCc1c(C(=O)Nc2ccc(F)c(C(=O)NC)c2)cnn1CC(C)C  30.9%
36. CCc1nc(C)c(CN2CCN(c3ncnc4scc(C)c34)CC2)[nH]1  30.5%
37. COCCN1CCN(c2cc(OC)ncn2)Cc2ccc(C)nc21  30.3%
38. CCCS(=O)(=O)N1CCN(CCOC)c2nc(C)ccc2C1  29.8%
39. O[C@]1(c2ccccn2)CC[C@@H]2CN(Cc3cccc4ncccc34)C[C@@H]21  27.9%
40. CC(C)c1nc2c(n1C)CCN(CC(=O)Nc1ccnn1C(C)C)C2  27.4%
41. COc1ccc(CN2C[C@H]3CC[C@](O)(c4ccc(C)cn4)[C@H]3C2)c(F)c1  27.3%
42. CNc1nccnc1C1CN(Cc2ccc(OCC(=O)O)cc2)CCO1 (stereo not drawn)  26.7%
43. COc1cccc(CN2C[C@@H]3CC[C@@](O)(c4ccccn4)[C@@H]3C2)c1OC  24.8%
44. Cc1cc(C(=O)N(C)C)nc(C2(C)CCCN2c2ccccc2)n1 (stereo not drawn)  23.9035%
45. COCCN1CCN(Cc2ccco2)Cc2ccc(C)nc21  23.1%
46. CN1CCN(C(=O)c2cccc(CN3CCOCC3)c2)CC1  22.3%
47. CSc1nccc(N2C[C@H]3CC[C@@H](C2)N(CC2CCC2)C3=O)n1  22.3%
48. CN(C)CCCC(=O)NC1CC(C)(C)Cc2nc(C(C)(C)C)ncc21 (stereo not drawn)  22%
49. CO[C@H]1CN(C(=O)c2ccc3oc(C)cc3c2)CC[C@@]12CCCO2  21.6%
50. CC(C)c1noc(CCCC(=O)N2CCN(Cc3ccsc3)CC2)n1  21.5%
51. Cc1noc(C)c1Cc1nc(N(C)C)no1  19.9%
52. CCC(=O)N1CCC(c2nc(C)ncc2-c2ccncc2)CC1  19.2%
53. CC(=O)N1CCOCC2(C1)CN(S(C)(=O)=O)CCO2 (stereo not drawn)  18.7%
54. CCS(=O)(=O)N1CCOC2(COCCN(C(C)=O)C2)C1 (stereo not drawn)  18.7%
55. Cc1cccc(CN2CC[C@@H]3[C@@H](CO[C@H]3CNc3ncccn3)C2)n1  18.4%
56. COCC(=O)N1CCCC1c1cccc(C)c1C (stereo not drawn)  17.1%
57. CCN1CC2(CCC1=O)CCN(Cc1nncn1C)CC2  17%
58. CCC1c2ccsc2CCN1C(=O)NCc1cccnc1N(C)C (stereo not drawn)  16.97%
59. Cc1ccc([C@]2(O)CC[C@H]3CN(Cc4cccc(F)c4F)C[C@H]32)nc1  15.9%
60. Cc1cccnc1[C@]1(O)CC[C@H]2CN(Cc3cccc(Cl)c3Cl)C[C@H]21  15.9%
61. CCCc1nnsc1C(=O)NCC(O)c1ccoc1 (stereo not drawn)  15.5%
62. CCCc1ccc(OC23CCCN(CC2)C3)c(OC)c1 (stereo not drawn)  14.9%
63. O=C(NS(=O)(=O)c1ccccc1)c1ccccc1F  14.8%
64. CC(C)Cn1ncc(C(=O)O)c1C1CC1  14.3%
65. Cc1nccn1Cc1nnc(C2CCCN(c3cnccn3)C2)n1C (stereo not drawn)  11.5%
66. COc1ccccc1Cc1cncc(N2CC(C(=O)O)C2)n1  10%
67. CC(C)N1CCC(c2nc3ccc(-c4ccnn4C)cn3n2)CC1  8.52%
68. Cc1occc1C(=O)N1Cc2nccn2CC(CN2CCOCC2)C1 (stereo not drawn)  5.89%
69. O=C(O)CCCC(=O)Nc1cnn(COc2ccc(F)cc2Cl)c1  4.52%
70. CCc1nc(C)c(CN2CCN(c3ncnc4c(C)csc34)CC2)[nH]1  4.35%
71. Cc1cc(C)n(CC2CCCN2CCCS(C)(=O)=O)n1 (stereo not drawn)  3.5625%
72. CCOC(=O)c1s/c(=N\C(=O)COc2cnc(C)cc2O)[nH]c1C  3.52%
73. O=C(c1cnn2cccnc12)N1CCCC(n2ccnc2)C1 (stereo not drawn)  2.3%
74. COCC(=O)Nc1cnn(COc2ccc(F)cc2Cl)c1  0.348%
75. CCC(O)CN1CCN(C(=O)c2cnn(-c3ccccc3F)c2)CC1 (stereo not drawn)  -1.37%
76. COCCN1CCN(c2ccc(C)nn2)Cc2cccnc21  -2.03%
77. CN(C)[C@@H]1CN(Cc2ccco2)C[C@@H]2CCCO[C@@H]21  -2.27%
78. COc1ccc(C(=O)NS(=O)(=O)c2cncc(Br)c2)cc1  -2.48%
79. CCn1c(Cn2cncn2)nnc1C1CCN(C2CCNCC2)CC1  -3.51%
80. COCCNC(=O)Cn1cc(NC(=O)c2cccc(Cl)c2Cl)cn1  -3.83%
81. CS(=O)(=O)NCc1cn2c(n1)CN(Cc1ccoc1)CC2  -4.02%
82. O=C(c1ccc(CNC2CCSC2)cc1)N1CCCC1 (stereo not drawn)  -4.12%
83. OC(CN1CCC(c2ccn[nH]2)CC1)c1cc(F)ccc1F (stereo not drawn)  -4.94%
84. COc1cc2ccccc2cc1C(=O)N1CCCC(c2nncn2C)C1 (stereo not drawn)  -8.11%
85. Cc1cccc(C2CCCN2C(=O)CCS(C)(=O)=O)c1C (stereo not drawn)  -8.84%
86. O=C(Nc1cnn(Cc2ccc(F)cc2Cl)c1)C1CC1  -10.8%
87. O=C(CSC1CCc2ccccc2NC1=O)Nc1ccc(CCO)cc1 (stereo not drawn)  -10.8%
88. COc1cc(N2CCC(c3nccn3CCCN(C)C)CC2)nc(N)n1  -10.9%
89. O=C(CCc1nc(C2CC2)no1)c1ccccc1  -12.2%
90. COCCNC(=O)c1ccc(C)c(-n2cccc2)c1  -15%
91. CN(C)c1cccc(C(=O)N2CCCC2c2ncc3c(n2)CCNC3)c1 (stereo not drawn)  -16.7%
92. Cc1sc(C(=O)NC(C)C)cc1S(=O)(=O)N(C)C  -16.8%
93. Cc1ccc([C@]2(O)CC[C@H]3CN(Cc4ccccc4F)C[C@H]32)nc1  -18.2%
94. CN(C)CCNc1c(-c2ccccc2)c(=O)c1=O  -20.1%
95. COCCCN1Cc2cccc(NC(=O)C(C)(C)C)c2C1  -21.1%
96. O=C(COc1ccccc1)N1CCCC1c1ccc[nH]1 (stereo not drawn)  -23.3%
97. Cn1ncc2c(=O)[nH]c(CN3CCCC3c3cccc(F)c3)nc21 (stereo not drawn)  -29.9%
98. CC(C)NC(=O)c1cc2c(nc1N(C)C)CCN(S(=O)(=O)C1CC1)CC2  -37.9%
99. O=C(COc1ccc2c(c1)CCC2)N1CCCC1c1ccc[nH]1 (stereo not drawn)  -38.6%
100. COc1cc(N2CCCC(c3nccn3CCN(C)C)C2)nc(N)n1 (stereo not drawn)  -40.3%
101. Cn1cnnc1CN1CCC2(CCC(=O)N(Cc3ccccn3)C2)CC1  -42.2%
102. Cc1ccc2c(n1)N(CC1CC1)CCN(S(=O)(=O)C1CC1)C2  -63.5%
103. CC(=O)c1ccc(F)cc1-c1cc(NCCO)nc2[nH]ccc12  -110%
